Screening results as filed in PubChem BioAssay.
In the library only some 1.7% were active in any assay of this set; here they are far more common.
F508del corr: correctors of CFTR F508del function in bronchial epithelial cells. activity (quench increase), % at 7.58 µM. 350,000 compounds, 0.36% hits. CFBE cells, YFP halide quenching; stimulated with forskolin plus potentiator P3; % fluorescence drop versus neutral controls. AID 720511;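 active = mean added fluorescence quench of at least 8% versus neutral control, with both replicates also reaching 8%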;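 note: cells transiently co-express mutant CFTR-F508del with the halide-sensitive YFP; corrector assay measuring rescue of mutant channel to the surface after 24 h compound exposure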
Vif inh: blocks HIV Vif function; HEK293T cells, Vif self-association by quenched fluorescence, imaging, 24 h; inhibition, % at 7.49 µM; 340,000 compounds, 0.35% hits; AID 602346; in the data active = inhibition above about 50%, passing the limit was not always enough
FGF22 binding: binders of recombinant human FGF22 by thermal shift; AID 651658; activity (Tm shift, normalised), % at 9.99 µM; Q9HCT0; 340,000 compounds, 1.5% hits; SYPRO orange fluorescence; percent of sucrose octasulfate shift, DMSO zero;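 active = mean Tm shift, scaled 0 neutral to 100 positive control, at about 1.3% or above, every replicate too, limit read from the data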
Target sequence (Q9HCT0 whole entry, looked up): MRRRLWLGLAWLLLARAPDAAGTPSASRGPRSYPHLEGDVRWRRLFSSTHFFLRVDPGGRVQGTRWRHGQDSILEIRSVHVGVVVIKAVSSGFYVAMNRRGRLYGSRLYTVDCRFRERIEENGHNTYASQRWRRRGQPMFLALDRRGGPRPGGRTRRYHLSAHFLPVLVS
An asterisk follows results filed as active; . = no result given.

SMILES | F508del corr | Vif inh | FGF22 binding
CC(Cc1ccccc1)Nc1ncnc2c1ncn2C1OC(CO)C(O)C1O (configuration not stated) | 2 | 9 | 0
Cc1ccc(NC(=O)/C=C/c2cccc(C(F)(F)F)c2)cc1 | . | 0 | 18*
CC(=O)Nc1cn(-c2ccccc2)nc1-c1ccccc1 | -2 | 3 | 0
CC(=O)N1CCc2cc(S(=O)(=O)N3CCOCC3)ccc21 | . | 8 | .
O=C(Nc1cc(F)cc(F)c1)c1ccc(NCCCN2CCCCCC2)c([N+](=O)[O-])c1 | 2 | 8 | 43*
C[C@H]1CN([C@@H](C)CO)C(=O)c2cc(NC(=O)NC3CCCCC3)ccc2O[C@@H]1CN(C)Cc1ccncc1 | -5 | . | 0
COc1ccc(-c2ccc3c(c2)O[C@@H](CN(C)CC2CC2)[C@@H](C)CN([C@H](C)CO)S3(=O)=O)cc1 | -3 | . | .
CN(C)CCCNC(=O)C[C@@H]1CC[C@@H](NS(=O)(=O)c2ccccc2)[C@H](CO)O1 | -3 | . | 0
COc1cc(/C=C/C(=O)OCC(=O)N(C)Cc2ccccc2)cc(OC)c1OC | -3 | 8 | 0
C/C(=N\NC(=O)c1cccc(F)c1)c1cccc(NC(=O)c2ccc(F)cc2)c1 | -3 | -2 | 43*
C[C@@H]1CN([C@@H](C)CO)C(=O)Cc2cc(NC(=O)Nc3ccc(C(F)(F)F)cc3)ccc2O[C@@H]1CN(C)C(=O)Nc1ccc2c(c1)OCO2 | 1 | . | 0
COc1cc(C(=O)Nc2ccc3c(c2)CCN3C(C)=O)cc(OC)c1OC | 12* | 2 | 0
COCCN(Cc1cc2cc(C)ccc2n2nnnc12)C(=S)Nc1ccc(C)cc1 | 1 | 6 | 1
Fc1cccc(C2NN=C(c3ccccc3)S2)c1 (configuration not stated) | 0 | 9 | 44*
C[C@@H]1CN([C@H](C)CO)C(=O)c2cc(NC(=O)Cc3cn(C)c4ccccc34)ccc2O[C@@H]1CN(C)C(=O)Nc1cccc2ccccc12 | -2 | . | 0
C[C@@H]1CN([C@@H](C)CO)C(=O)c2cc(NC(=O)Nc3cccc4ccccc34)ccc2O[C@H]1CN(C)S(=O)(=O)c1ccc(F)cc1 | 1 | . | 0
O=C(NCCCn1ccnc1)c1ccc(Cl)cc1[N+](=O)[O-] | 4 | -5 | 43*
CCOc1ccc(C(=O)NCC(=O)OCC(=O)N2CCC(C)CC2)cc1 | . | 12 | .
CCOC(=O)c1sc2nc(Cc3ccc(Cl)cc3)[nH]c(=S)c2c1C | 12* | -3 | 0
Cc1noc(C)c1NC(=O)N(C)C[C@@H]1Oc2ncc(C#CC3CC3)cc2C(=O)N([C@@H](C)CO)C[C@H]1C | 0 | . | 0
N#CCC(=O)Nc1ccc(C(=O)OCC(=O)c2c[nH]c3ccccc23)cc1 | 1 | -3 | 0
Cc1ccc(NC(=O)CN(C)C(=O)c2ccc(S(=O)(=O)N(C)c3ccccc3)cc2)cc1 | 0 | 6 | 43*
Cc1ccc2nc(/C(C#N)=C\c3cc(O)ccc3[N+](=O)[O-])[nH]c2c1 | -1 | 4 | 0
NS(=O)(=O)c1cccc(C(=O)NC2CCSc3ccccc32)c1 (configuration not stated) | 0 | 5 | 0
CN(C)C(=O)C[C@@H]1C[C@H]2c3cc(NC(=O)c4ccc5c(c4)OCO5)ccc3O[C@H]2[C@H](CO)O1 | 0 | . | 0
SMILES | F508del corr | Vif inh | FGF22 binding
O=C([C@H]1[C@H](CO)[C@H]2Cn3c(cccc3=O)[C@H]2N1CC1CCCCC1)N1CCOCC1 | 2 | . | .
O=C(/C=C\Nc1ccc2c(c1)OCO2)c1ccc(Cl)s1 | 0 | 14 | 43*
O=C(NC1=NCCS1)c1ccccc1OCc1ccccc1Cl | -2 | 1 | 44*
COc1ccc(C)cc1NC(=O)C(OC(=O)c1cnccn1)c1ccccc1 (configuration not stated) | 0 | -2 | 0
CCn1c(CCl)nc2cc(S(=O)(=O)N3CCOCC3)ccc21 | -2 | 8 | 43*
Cn1cnc(S(=O)(=O)N2C[C@H](O)COC[C@H]3O[C@@H](CC(=O)N4CCN(c5ccccc5)CC4)CC[C@@H]32)c1 | -1 | . | 0
Cc1ccc(Nc2nc(CSc3nnc(-c4cccnc4)n3-c3ccccc3F)cs2)cc1 | 8.6* | 0 | 0
CC(=O)N1[C@@H]2Cn3c(cccc3=O)[C@H]1[C@@H](C(=O)NCC1CCCCC1)[C@@H]2CO | -2 | . | 0
COc1cc(COCC(O)CN2CCN(Cc3ccccc3)CC2)cc(OC)c1OC (configuration not stated) | -2 | 1 | 44*
O=C(Nc1ccc2nc(-c3ccccc3)[nH]c2c1)c1ccco1 | . | -2 | .
COc1cccc(-c2ccc([C@@H]3[C@H](CO)N(C(C)=O)C34CN(C(C)=O)C4)cc2)c1 | 1 | . | 0
CCC(=O)Nc1ccc2c(c1)OC[C@H](C)N(CCc1ccccc1)C[C@@H](C)[C@H](OC)CN(C)C2=O | 3 | . | 0
Nc1cccc(N2C(=O)c3cccc4c(N)ccc(c34)C2=O)c1 | 5 | . | 0
Cc1cc(C)nc(/N=C(\N)Nc2ccc3c(c2)OCCO3)n1 | . | 0 | .
O=S(=O)(c1cccc2ccccc12)N1CCCCC1 | 1 | -6 | 0
O=C(Cc1ccc(Cl)cc1)NCC(=O)N1CCC2(CC1)NCCc1[nH]cnc12 | 3 | -5 | 43*
C[C@H](CO)N1C[C@H](C)[C@H](CN(C)Cc2ccc(F)cc2)OCc2ccccc2-c2ccccc2C1=O | -2 | . | 0
COCC(=O)N1[C@@H](CO)[C@H](c2ccccc2)C12CN(C(=O)c1ccccc1)C2 | 0 | . | .
N#C[C@H]1[C@H](c2ccc(C#Cc3ccccc3F)cc2)[C@@H](CO)N1C(=O)C1CCCC1 | -3 | . | .
Cc1ccc(C(=O)CNc2cccc([N+](=O)[O-])c2)cc1 | -1 | . | 43*
CNC(=O)C[C@H]1CC[C@@H]2[C@H](COc3ccc(NC(=O)Nc4c(C)noc4C)cc3C(=O)N2C)O1 | 1 | . | 0
CCN1CCCC1CNS(=O)(=O)c1cccc(C(F)(F)F)c1 (configuration not stated) | 1 | 2 | 1
COc1ccccc1CN1C[C@@H]2C[C@@H](c3ccccc3OC)N3CCC[C@@]23C1=O | 0 | -10 | 0
Cc1ccc(CNC(=O)C2CSC3(C)CCC(=O)N23)cc1 (configuration not stated) | 1 | 11 | 43*
COc1ccccc1NC(=O)N1[C@H](CO)[C@H](c2ccccc2)[C@@H]1C#N | 1 | . | 0
SMILES | F508del corr | Vif inh | FGF22 binding
O=C(CCN1CCOCC1)c1ccccc1 | -5 | 2 | 0
COCCCNC(=S)N1CCN(c2nc(C)nc3sc4c(c23)CCCC4)CC1 | -3 | -2 | 0
Cc1ccc(-c2cc(C(F)F)n3ncc(C(=O)Nc4c(C)nn(Cc5c(Cl)cccc5Cl)c4C)c3n2)cc1 | . | 28 | .
CSc1ncccc1C(=O)OCC(=O)Nc1cccc(S(=O)(=O)N2CCOCC2)c1 | 1 | 0 | 43*
CCn1c(SCC(=O)N2CCCC2)nc2ccccc21 | -2 | -4 | 44*
COc1ccc(NC(=O)Nc2ccc3c(c2)CC(=O)N([C@@H](C)CO)C[C@@H](C)[C@@H](CN(C)CC2CC2)O3)cc1 | -2 | . | 0
